Data on six molecules can be found in PubChem BioAssay (NCATS).

Where “and” joins values, the source holds several entries; their conditions need not be identical. Identical values can stand only once. Records with an inconclusive call do not appear. Where a structure was tested more than once in an assay, its records may differ in their call. A number with no mark means an inactive call. Calls of active or inactive are those of the source. The call rests on the fitted dose curve; in most records, active means well fitted inhibition curve with a large enough effect; inconclusive means small, poorly fitted or top-dose-only effect; inactive means flat fitted curve, though single readings scatter.

Assay [1] concerns CRL-7250. The assay is described as follows: Cytotoxic Profiling of Annotated Libraries Using Quantitative High-Throughput Screening (AID 1296008). Further: potency means the concentration at half of the fitted maximal effect. On max response: on the % scale 0 is the no-effect control and ±100 the full control effect. The note with it: Five cell lines viability, CellTiter-Glo ATP luminescence, 48-72 h; max response: stronger effect = lower value. The procedure, abridged:
(§1)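 Compounds were pin-transferred onto cells and incubated 48 or 72 hr at 37 degree Celsius, 95% humidity. CellTiter-Glo was added, plates sat 10 min at room temperature, then ATP-coupled luminescence was imaged as the viability read-out.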

Assay [2] relates to HaCat. Described as above. To be noted: Five cell lines viability, CellTiter-Glo ATP luminescence, 48-72 h; max response: stronger effect = lower value. The procedure, abridged: as §1
(In general: ATP-based viability assays read luminescence as a measure of living cells.)

In assay [3] the test system is KB-3-1. The description is as above. To be noted: Five cell lines viability, CellTiter-Glo ATP luminescence, 48-72 h; max response: stronger effect = lower value. The procedure, abridged:
as §1

Assay [4] has as its system NIH3T3. The assay is described as above. The note with it: Five cell lines viability, CellTiter-Glo ATP luminescence, 48-72 h; max response: stronger effect = lower value. The procedure, abridged: as §1
Assay [5] has as its system HACAT. Nature of the assay: qHTS assay to identify novel small-molecules to repurpose for Merkel cell carcinoma treatment (AID 1296009). To be noted: MCC and control cell lines, CellTiter-Glo viability, 72 h; at 44.8 µM (top of the series) unless noted. The procedure, abridged: (§2)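 Viability readout: ATP luminescence (CellTiter-Glo) after 72 hr drug exposure at 37 degree celsius. Dose-response format was 8 points for NPC and 11 points for MIPE; data normalized to in-plate controls.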
In general terms: In qHTS, concentration-response curves come from the screen itself.

Assay [6] deals with HEK293T. The description is as above. The note with it: MCC and control cell lines, CellTiter-Glo viability, 72 h; at 44.8 µM (top of the series) unless noted. The procedure, abridged:
as §2

Assay [7] deals with MCC-13. The description is as above. To be noted: MCC and control cell lines, CellTiter-Glo viability, 72 h; series mostly up to 46 µM. The procedure, abridged: as §2
Assay [8] deals with MCC-26. The description is as above. The note with it: MCC and control cell lines, CellTiter-Glo viability, 72 h; series mostly up to 46 µM. The procedure, abridged: as §2
Assay [9] concerns MKL-1. The description is as above. The note with it: MCC and control cell lines, CellTiter-Glo viability, 72 h; series mostly up to 46 µM. The procedure, abridged:
as §2

In assay [10] the test system is MKL-2. The assay is described as above. To be noted: MCC and control cell lines, CellTiter-Glo viability, 72 h; series mostly up to 46 µM. The procedure, abridged: as §2
Assay [11] relates to NIH3T3. The description is as above. The note with it: MCC and control cell lines, CellTiter-Glo viability, 72 h; at 44.8 µM (top of the series) unless noted. The procedure, abridged:
as §2

Assay [12] concerns UISO. The description is as above. The note with it: MCC and control cell lines, CellTiter-Glo viability, 72 h; series mostly up to 46 µM. The procedure, abridged:
as §2

Assay [13] deals with WaGa. The assay is described as above. The note with it: MCC and control cell lines, CellTiter-Glo viability, 72 h; series mostly up to 46 µM. The procedure, abridged:
as §2

Assay [14] relates to HEK293. The assay is described as follows: Cytotoxic Profiling of Annotated Libraries Using Quantitative High-Throughput Screening (AID 1296008). Further: potency means the concentration at half of the fitted maximal effect. On max response: on the % scale 0 is the no-effect control and ±100 the full control effect. The note with it: Five cell lines viability, CellTiter-Glo ATP luminescence, 48-72 h; max response: stronger effect = lower value. The procedure, abridged:
as §1

For assay [15], the system named is PC49. Nature of the assay: qHTS profiling for inhibitors of Plasmodium falciparum proliferation (AID 504749).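 Further: 0% = DMSO vehicle and full inhibition = artemisinin control.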 To be noted: P. falciparum in erythrocytes, SYBR Green DNA, 72 h; series mostly up to 28.7 µM. The procedure, abridged:
(§3)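 Quantitative HTS: compounds pinned into medium, infected erythrocytes added (0.3% parasitemia, 2.5% hematocrit), 72 h culture at 37 C under 5% CO2. Saponin/Triton lysis with SYBR Green I, overnight RT, then fluorescence read.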

The subject of assay [16] is SC27B. The assay is described as above. To be noted: P. falciparum in erythrocytes, SYBR Green DNA, 72 h; series mostly up to 28.7 µM. The procedure, abridged: as §3
Assay [17] concerns TAB109. The assay is described as above. To be noted: P. falciparum in erythrocytes, SYBR Green DNA, 72 h; series mostly up to 28.7 µM. The procedure, abridged:
as §3

Assay [18] has as its system TAB113. The description is as above. The note with it: P. falciparum in erythrocytes, SYBR Green DNA, 72 h; series mostly up to 28.7 µM. The procedure, abridged:
as §3

The subject of assay [19] is TAB165. Described as above. To be noted: P. falciparum in erythrocytes, SYBR Green DNA, 72 h; series mostly up to 28.7 µM. The procedure, abridged: as §3
Assay [20] deals with W2. The description is as above. To be noted: P. falciparum in erythrocytes, SYBR Green DNA, 72 h; series mostly up to 28.7 µM. The procedure, abridged: as §3
Further: nearly all actives have a fitted effect of over 60% in size.

With `COCCCOc1cc(C[C@@H](C[C@H](N)[C@@H](O)C[C@H](C(=O)NCC(C)(C)C(N)=O)C(C)C)C(C)C)ccc1OC`, the max response is -2.04% in assay [1]; 0.78% in assay [2]; -10.1% and 2.39% in assay [3]; -0.804% in assay [4]. In addition, the molecule was called inactive in assay [2], in [4], in assay [5], in assay [6] and in assay [11]. Also, the Potency entry in assay [7], in [8], in assay [9], in [10], in assay [12] and in [13] was “inactive” throughout.
Turning to `CC(C)(C)NC(=O)[C@H]1CC[C@H]2[C@@H]3CC[C@H]4NC(=O)C=C[C@]4(C)[C@H]3CC[C@]12C`, the max response in assay [1] is -15.1% and -1.46%; in assay [14], -5.16%; in [2] it was -13.8% and -8.14%; in [3] it was 9.49% and 2.45%; in assay [4], 2.59%. Besides, the outcome in assay [4] and in assay [11] was inactive. In addition, the Potency result in assay [7], in assay [8], in assay [9], in assay [10], in assay [12] and in assay [13] was “inactive” in each case.
For `COc1cc2ncnc(Nc3cccc(Cl)c3)c2cc1OC`, the Potency in [1] was 187 nM (active); in assay [2], 16.6 nM (active) and 1.46 µM (active); in [3], 16600 nM (active); in assay [4], 2090 nM (active). Besides, the max response in assay [4] is -25%. Besides, the Potency entry in assay [7], in assay [9] and in assay [10] was “inactive” throughout.
Turning to `COC(c1ccccc1)(c1ccccc1)[C@H](Oc1nc(C)cc(C)n1)C(=O)O`, the molecule was called inactive in assay [1], in assay [3], in assay [4] and in assay [11]. In addition, the max response in assay [14] is -24.1% and 3.62%; in assay [2] it was -18.5% and -6.09%; in [3], 0.37%; in assay [4] it was -19.9%. The Potency result in assay [7], in assay [8], in assay [9], in assay [10], in [12] and in assay [13] was “inactive” each time.
On to `Nc1nc(N)nc(-c2cc(Cl)ccc2Cl)n1`, for which the Potency entry in assay [15], in assay [16], in [17], in assay [18], in assay [19] and in assay [20] was “inactive” throughout. Further, the Potency result in [7], in assay [8], in [9], in assay [10], in assay [12] and in assay [13] was “inactive” in each case. Also, the max response in assay [1] is -4.29% and -4.54%; in assay [14], -8.28% and -2.53%; in [2], -21.1% and 4.26%; in assay [3], -7.71%; in assay [4], -1.04% and -13.6%.
`CCOC(=O)c1ccc(C#Cc2ccc3c(c2)C(C)(C)CCS3)nc1`: the Potency entry in [15], in assay [16], in assay [7], in [8], in [9] and in assay [12] was “inactive” in each case. Further, the Potency entry in assay [13] is “inactive”. Moreover, the max response in assay [1] is -0.581% and -12.4%; in assay [3] it was 5.71% and 0.466%; in assay [4], -3.55%. Also, the molecule was classed as inactive in assay [2], in assay [4], in assay [5] and in [11].
